In PubChem BioAssay (Tox21):
Where “and” joins values, the source holds several entries; their conditions need not be identical. Identical values can stand only once. Inconclusive results are not listed. Calls of active or inactive are those of the source. The call rests on the fitted dose curve; in most records, active means well fitted cell-killing curve with a large enough effect in the repeat runs; inconclusive means weak or mixed curves, or effect the other way; inactive means flat fitted curve, though single readings scatter.

Assay: qHTS assay to identify small molecule agonists of the androgen receptor (AR) signaling pathway in the presence of an antagonist - cell viability counter screen (AID 1259379); further: nearly all actives have a fitted effect of over 25% in size
Conditions: MDA-kb2 viability, CellTiter-Fluor, 16 h; series mostly up to 92.4 µM; activity change, negative = cytotoxicity: at the top concentration
From the text: National Center for Advancing Translational Sciences [NCATS]
NIH Chemical Genomics Center [NCGC]
U.S. Environmental Protection Agency [EPA]
National Institutes of Environmental Health Sciences [NIEHS]
National Toxicology Program [NTP]
U.S. Food and Drug Administration [FDA]
Androgen receptor (AR) is an important member of nuclear receptor family. Its signaling plays a critical role in AR-dependent prostate cancer and other androgen related diseases. Considerable attention has been given in the past decades to develop methods to study and screen for the environmental chemicals that have the potential to interfere with metabolic homeostasis, reproduction, developmental and behavioral functions. Therefore AR binding assay for screening against androgen agonists and antagonists can be used to identify potential endocrine disruptors.
MDA-kb2 cells (from ATCC, deposited by Wilson et al.) are human breast carcinoma cells that were stably transfected with a luciferase reporter gene under control of the MMTV promoter that contains response elements for both androgen receptor (AR) and glucocorticoid receptor (GR). This particular screening for measuring luciferase reporter gene activity using MDA-kb2 cells against Tox21 10K library compounds is a confirmation study on agonist mode screening in the presence of AR-antagonist compound (Nilutamide) at 3.0uM final concentration. The cytotoxicity of the compounds was tested in parallel by measuring the cell viability using CellTiter-Fluor assay system (Promega, Madison, WI) in the same wells.
Tox21 Assay Protocol Summary:
MDA-kb2 cells (cells cultured without CO2) were dispensed at 3,000 cells/well in 4uL of culture medium into white wall/solid-bottom 1536-well plates (Corning Life Sciences, Corning, NY) using a Multidrop Combi (Thermo Fisher Scientific Inc., Waltham, MA) dispenser. The assay plates were incubated at 37C and 0% CO2 for 5hr. One uL of 3.0uM (final concentration) Nilutamide or assay buffer was added using two separate tips of Flying Reagent Dispenser (FRD, Aurora Discovery, San Diego, CA). Then 23nL of compounds dissolved in DMSO at 15 concentrations and positive controls were transferred to the assay plates using a Pintool station (Wako, San Diego, CA). The assay plates were incubated at 37C and 0% CO2 for 16 hr. After 15hr incubation at 37C, 1uL/well CellTiter-Fluor reagent (Promega Corporation) was added to each well of the assay plates using FRD. After 1hr incubation at 37C and 0% CO2, the fluorescence signal was measured using a ViewLux plate reader (PerkinElmer, Shelton, CT).
On the % scale 0 is the no-effect control and ±100 the full control effect; potency means the concentration at half of the fitted maximal effect.

SMILES	activity change, negative = cytotoxicity	Potency
O=C(O)C(F)(F)C(F)(F)C(F)(F)C(F)(F)C(F)(F)F	1.72% (inactive)	–
C=CC(=O)OCC	2.25% (inactive)	–
O=[N+]([O-])/C=C/c1ccccc1	–	44 µM (active) and 68.6 µM (active)
CC(Oc1cc(Cl)c(Cl)cc1Cl)C(=O)O (stereo not given)	1.56% (inactive)	–
CC(C)(C#N)C(C)(C)C#N	1.1% (inactive)	–
CCC1(C2=NCCN2)Cc2ccccc2O1 (stereo not given)	6.47% [at 42.5 µM] (inactive)	–
C[C@H]1[C@@H]2Cc3ccc(O)cc3[C@@]1(C)CCN2C	-0.0093% [at 240 µM] (inactive)	–
CCOC(=O)c1cn2nc(OP(=S)(OCC)OCC)cc2nc1C	1.24% (inactive)	–
CCC1(CC)C(=O)NC(=O)NC1=O	-0.415% [at 42.5 µM] (inactive)	–
C[C@]12CC[C@H]3[C@@H](CCC4=CC(=O)CC[C@@H]43)[C@@H]1CC[C@@H]2OC(=O)CCc1ccccc1	2.88% [at 42.5 µM] (inactive)	–
O=CC=O	3.29% (inactive)	–
NP(N)(=O)NC(=O)c1ccc(F)cc1	2.17% [at 42.5 µM] (inactive)	–
COCc1cnc(C2=NC(C)(C(C)C)C(=O)N2)c(C(=O)O)c1 (stereo not given)	1.87% (inactive)	–
C=CC(C)(CCC=C(C)C)OC(=O)c1ccccc1N (stereo not given)	2.15% (inactive)	–
Cc1ccc(N)c(C)c1	–	inactive
CCCSP(=S)(OCC)Oc1ccc(SC)cc1 (stereo not given)	-0.827% (inactive)	–
CCCC(C)(COC(N)=O)COC(=O)NC(C)C (stereo not given)	–	inactive
Nc1ccccc1C(=O)OCC(O)CO (stereo not given)	2.32% [at 42.5 µM] (inactive)	–
CCC(C)Cl (stereo not given)	3.66% (inactive)	–
C[N+](C)(C)CCOC(=O)C(O)(c1ccccc1)c1ccccc1	4.74% [at 42.5 µM] (inactive)	–

SMILES	activity change, negative = cytotoxicity	Potency
Cc1nc(N(C)C)nc(OC(=O)N(C)C)c1C	0.0016% (inactive)	–
Clc1ccc2ccccc2c1	0.277% (inactive)	–
CC[N+]1(CCOC(=O)C(O)(c2ccccc2)c2ccccc2)CCCCC1	2.1% [at 42.5 µM] (inactive)	–
C=C(C)C(=O)OCCCCOC(=O)C(=C)C	2.56% (inactive)	–
CCCCCCCCn1sccc1=O	–	61.3 µM (active) and 57.1 µM (active)
Clc1ccc(Cl)c(Cl)c1	–	inactive
COC(=O)Cc1ccccc1	-0.404% (inactive)	–
O=[N+]([O-])O[C@H]1CO[C@H]2[C@@H]1OC[C@H]2O[N+](=O)[O-]	-3.04% [at 42.5 µM] (inactive)	–
COC(=O)C1(O)c2ccccc2-c2ccccc21	0.479% (inactive)	–
c1ccc2c(c1)sc1ccccc12	–	inactive
C[N+](C)(C)CC1CO1 (stereo not given)	2.06% (inactive)	–
CCOC(C(=O)OCCN(C)C)(c1ccccc1)c1ccccc1	-1.82% [at 42.5 µM] (inactive)	–
OCCSSCCO	0.0571% (inactive)	–
CN(C)c1ccc(N=O)cc1	–	43.4 µM (active) and 43.3 µM (active)
Nc1ccccc1C(=O)OCCc1ccccc1	–	inactive
O=C(O)c1cc(I)cc(I)c1I	-2.22% (inactive)	–
C#C[C@]1(O)CC[C@H]2[C@@H]3CCC4=CC(=O)CCC4=C3C=C[C@@]21CC	-4.21% [at 42.5 µM] (inactive)	–
OCC1CO1 (stereo not given)	–	inactive
CC(C)[C@@H](C(=O)O[C@@H](C#N)c1cccc(Oc2ccccc2)c1)c1ccc(Cl)cc1	–	inactive
CCC(C)(C)O	0.0179% (inactive)	–
